Assay results reported in the supplement of paper PMC11732987, “Enantioselective OTUD7B fragment discovery through chemoproteomics screening and high-throughput optimisation” (Communications Chemistry, 2025).

Key:
Experiment in all cases: log2 ratio of Biotin-Ahx-Ub-VS probe labelling (fragment/DMSO); higher = less target engagement (more negative = stronger competition), active = hit call of the paper (q ≤ 0.05, log2 ratio ≤ -1)
Settings in all cases: compound concentration: 200 uM; treatment time: 3 h
USP34 = USP34 (UniProt Q70CQ2)
Outline: (§1)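 Global-median-normalised Spectronaut label-free quantities were compared by unpaired t-test, and values are average log2 ratios of fragment over vehicle. Only proteins with ≥2 unique peptides were used. HEK293T lysate (495 µg per sample) was treated in triplicate with fragment at 200 µM or vehicle for 3 h and then with Biotin-Ahx-Ub-VS at 0.5 µM final for 1 h. Labelled DUBs were then NeutrAvidin-enriched, digested with LysC and trypsin, and run by diaPASEF LC-MS/MS.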

USP36 = target: T1, USP36 (UniProt Q9P275)
T1 sequence (whole entry): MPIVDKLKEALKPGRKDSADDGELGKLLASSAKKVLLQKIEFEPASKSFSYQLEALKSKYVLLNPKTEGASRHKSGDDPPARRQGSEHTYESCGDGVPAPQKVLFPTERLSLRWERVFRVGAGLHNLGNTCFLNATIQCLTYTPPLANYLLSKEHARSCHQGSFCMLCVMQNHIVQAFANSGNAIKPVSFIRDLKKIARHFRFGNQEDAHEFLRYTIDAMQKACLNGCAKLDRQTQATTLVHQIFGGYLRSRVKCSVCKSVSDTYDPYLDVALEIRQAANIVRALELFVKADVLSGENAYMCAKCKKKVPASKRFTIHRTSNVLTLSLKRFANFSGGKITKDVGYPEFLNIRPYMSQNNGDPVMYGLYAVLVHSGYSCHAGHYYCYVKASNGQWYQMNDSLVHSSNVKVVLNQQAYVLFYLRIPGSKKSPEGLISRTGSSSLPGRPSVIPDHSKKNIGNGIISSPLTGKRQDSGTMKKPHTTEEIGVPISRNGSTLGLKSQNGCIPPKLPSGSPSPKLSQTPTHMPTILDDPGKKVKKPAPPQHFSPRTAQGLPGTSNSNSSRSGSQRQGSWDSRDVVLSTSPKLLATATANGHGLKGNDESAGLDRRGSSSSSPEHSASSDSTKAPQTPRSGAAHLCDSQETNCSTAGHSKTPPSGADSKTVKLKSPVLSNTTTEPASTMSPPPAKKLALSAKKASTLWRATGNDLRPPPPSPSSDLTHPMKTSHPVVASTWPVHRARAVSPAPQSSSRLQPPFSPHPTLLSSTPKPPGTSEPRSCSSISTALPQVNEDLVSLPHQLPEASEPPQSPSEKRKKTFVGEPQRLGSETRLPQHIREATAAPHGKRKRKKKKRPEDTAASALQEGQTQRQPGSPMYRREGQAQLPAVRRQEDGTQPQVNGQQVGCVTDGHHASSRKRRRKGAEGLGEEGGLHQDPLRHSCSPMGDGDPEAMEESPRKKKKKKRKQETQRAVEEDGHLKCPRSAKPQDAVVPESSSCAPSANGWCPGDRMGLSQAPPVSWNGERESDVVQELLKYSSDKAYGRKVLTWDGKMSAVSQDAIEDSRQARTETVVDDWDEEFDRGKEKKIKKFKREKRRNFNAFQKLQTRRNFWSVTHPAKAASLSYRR
Outline: as §1

USP38 = target: T2, USP38 (UniProt Q8NB14)
T2 sequence (whole entry): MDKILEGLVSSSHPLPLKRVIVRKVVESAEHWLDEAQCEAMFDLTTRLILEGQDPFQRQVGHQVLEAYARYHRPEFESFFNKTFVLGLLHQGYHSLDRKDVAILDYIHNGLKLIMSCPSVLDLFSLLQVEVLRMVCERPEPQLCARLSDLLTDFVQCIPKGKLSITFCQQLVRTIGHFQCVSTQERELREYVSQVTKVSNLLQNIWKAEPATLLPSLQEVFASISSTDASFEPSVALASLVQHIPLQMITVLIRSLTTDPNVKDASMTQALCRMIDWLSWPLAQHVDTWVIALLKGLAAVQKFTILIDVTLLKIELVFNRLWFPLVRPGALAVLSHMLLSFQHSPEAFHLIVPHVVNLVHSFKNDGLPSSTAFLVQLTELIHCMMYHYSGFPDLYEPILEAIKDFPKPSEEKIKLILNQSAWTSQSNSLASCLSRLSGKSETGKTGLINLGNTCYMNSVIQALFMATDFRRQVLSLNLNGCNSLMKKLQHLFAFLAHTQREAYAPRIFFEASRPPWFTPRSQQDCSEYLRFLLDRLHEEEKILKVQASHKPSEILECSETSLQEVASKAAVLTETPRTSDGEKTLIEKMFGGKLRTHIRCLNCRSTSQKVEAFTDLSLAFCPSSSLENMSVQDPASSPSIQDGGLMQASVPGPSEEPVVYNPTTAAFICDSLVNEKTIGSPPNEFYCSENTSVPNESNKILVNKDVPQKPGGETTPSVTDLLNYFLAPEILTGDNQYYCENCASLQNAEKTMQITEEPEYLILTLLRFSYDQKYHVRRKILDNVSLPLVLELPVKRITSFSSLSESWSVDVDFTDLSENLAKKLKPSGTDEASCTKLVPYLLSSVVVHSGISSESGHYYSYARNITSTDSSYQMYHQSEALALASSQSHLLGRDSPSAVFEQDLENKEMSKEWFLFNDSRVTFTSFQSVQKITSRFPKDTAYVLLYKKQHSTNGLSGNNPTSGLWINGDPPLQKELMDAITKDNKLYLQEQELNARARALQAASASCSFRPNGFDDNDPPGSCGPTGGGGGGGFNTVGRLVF
Outline: as §1

USP39 = target: T3, USP39 (UniProt Q53GS9)
T3 sequence (whole entry): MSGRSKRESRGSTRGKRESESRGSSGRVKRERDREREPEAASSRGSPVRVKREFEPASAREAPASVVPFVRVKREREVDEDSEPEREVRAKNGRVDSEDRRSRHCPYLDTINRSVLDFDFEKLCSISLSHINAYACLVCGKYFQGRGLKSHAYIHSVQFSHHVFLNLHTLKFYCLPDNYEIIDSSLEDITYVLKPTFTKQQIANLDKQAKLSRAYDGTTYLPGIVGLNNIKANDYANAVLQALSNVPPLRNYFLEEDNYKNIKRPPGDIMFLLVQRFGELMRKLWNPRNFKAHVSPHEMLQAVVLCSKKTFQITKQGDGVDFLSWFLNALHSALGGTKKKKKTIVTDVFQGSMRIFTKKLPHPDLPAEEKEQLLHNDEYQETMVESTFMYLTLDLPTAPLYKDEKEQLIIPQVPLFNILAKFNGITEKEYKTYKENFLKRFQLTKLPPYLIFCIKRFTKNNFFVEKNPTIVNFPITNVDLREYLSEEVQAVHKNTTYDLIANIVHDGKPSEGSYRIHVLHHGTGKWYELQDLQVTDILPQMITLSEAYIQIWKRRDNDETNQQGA
Outline: as §1

USP4 = target: T4, USP4 (UniProt Q13107)
T4 sequence (whole entry): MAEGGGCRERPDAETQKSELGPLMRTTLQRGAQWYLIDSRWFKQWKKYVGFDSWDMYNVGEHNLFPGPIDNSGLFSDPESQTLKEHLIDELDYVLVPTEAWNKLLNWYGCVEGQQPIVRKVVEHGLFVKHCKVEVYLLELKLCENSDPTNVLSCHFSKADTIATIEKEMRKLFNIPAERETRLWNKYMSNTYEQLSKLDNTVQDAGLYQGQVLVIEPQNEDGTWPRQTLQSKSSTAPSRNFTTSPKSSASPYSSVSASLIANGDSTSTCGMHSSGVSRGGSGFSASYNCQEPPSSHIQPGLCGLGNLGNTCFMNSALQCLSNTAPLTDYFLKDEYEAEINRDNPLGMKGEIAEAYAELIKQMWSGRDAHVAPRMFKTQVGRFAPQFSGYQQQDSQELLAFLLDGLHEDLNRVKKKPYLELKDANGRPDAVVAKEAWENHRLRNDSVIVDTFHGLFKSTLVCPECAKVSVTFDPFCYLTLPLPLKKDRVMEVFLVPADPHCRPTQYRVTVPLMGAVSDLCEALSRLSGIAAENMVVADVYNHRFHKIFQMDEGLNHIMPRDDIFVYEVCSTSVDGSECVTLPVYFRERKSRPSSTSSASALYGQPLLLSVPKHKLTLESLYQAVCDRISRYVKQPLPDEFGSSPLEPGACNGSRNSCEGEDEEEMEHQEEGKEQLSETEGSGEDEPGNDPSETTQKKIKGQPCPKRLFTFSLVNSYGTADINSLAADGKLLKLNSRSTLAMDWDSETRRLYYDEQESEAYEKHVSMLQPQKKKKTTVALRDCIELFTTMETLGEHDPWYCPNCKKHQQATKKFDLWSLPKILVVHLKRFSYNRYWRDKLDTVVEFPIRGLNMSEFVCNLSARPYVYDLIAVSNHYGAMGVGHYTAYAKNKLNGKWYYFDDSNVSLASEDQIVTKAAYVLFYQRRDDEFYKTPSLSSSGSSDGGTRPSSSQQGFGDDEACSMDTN
Outline: as §1

Measured: log2 ratio of Biotin-Ahx-Ub-VS probe labelling

Chain of USP34 (Q70CQ2 whole entry, the tested form may be a part): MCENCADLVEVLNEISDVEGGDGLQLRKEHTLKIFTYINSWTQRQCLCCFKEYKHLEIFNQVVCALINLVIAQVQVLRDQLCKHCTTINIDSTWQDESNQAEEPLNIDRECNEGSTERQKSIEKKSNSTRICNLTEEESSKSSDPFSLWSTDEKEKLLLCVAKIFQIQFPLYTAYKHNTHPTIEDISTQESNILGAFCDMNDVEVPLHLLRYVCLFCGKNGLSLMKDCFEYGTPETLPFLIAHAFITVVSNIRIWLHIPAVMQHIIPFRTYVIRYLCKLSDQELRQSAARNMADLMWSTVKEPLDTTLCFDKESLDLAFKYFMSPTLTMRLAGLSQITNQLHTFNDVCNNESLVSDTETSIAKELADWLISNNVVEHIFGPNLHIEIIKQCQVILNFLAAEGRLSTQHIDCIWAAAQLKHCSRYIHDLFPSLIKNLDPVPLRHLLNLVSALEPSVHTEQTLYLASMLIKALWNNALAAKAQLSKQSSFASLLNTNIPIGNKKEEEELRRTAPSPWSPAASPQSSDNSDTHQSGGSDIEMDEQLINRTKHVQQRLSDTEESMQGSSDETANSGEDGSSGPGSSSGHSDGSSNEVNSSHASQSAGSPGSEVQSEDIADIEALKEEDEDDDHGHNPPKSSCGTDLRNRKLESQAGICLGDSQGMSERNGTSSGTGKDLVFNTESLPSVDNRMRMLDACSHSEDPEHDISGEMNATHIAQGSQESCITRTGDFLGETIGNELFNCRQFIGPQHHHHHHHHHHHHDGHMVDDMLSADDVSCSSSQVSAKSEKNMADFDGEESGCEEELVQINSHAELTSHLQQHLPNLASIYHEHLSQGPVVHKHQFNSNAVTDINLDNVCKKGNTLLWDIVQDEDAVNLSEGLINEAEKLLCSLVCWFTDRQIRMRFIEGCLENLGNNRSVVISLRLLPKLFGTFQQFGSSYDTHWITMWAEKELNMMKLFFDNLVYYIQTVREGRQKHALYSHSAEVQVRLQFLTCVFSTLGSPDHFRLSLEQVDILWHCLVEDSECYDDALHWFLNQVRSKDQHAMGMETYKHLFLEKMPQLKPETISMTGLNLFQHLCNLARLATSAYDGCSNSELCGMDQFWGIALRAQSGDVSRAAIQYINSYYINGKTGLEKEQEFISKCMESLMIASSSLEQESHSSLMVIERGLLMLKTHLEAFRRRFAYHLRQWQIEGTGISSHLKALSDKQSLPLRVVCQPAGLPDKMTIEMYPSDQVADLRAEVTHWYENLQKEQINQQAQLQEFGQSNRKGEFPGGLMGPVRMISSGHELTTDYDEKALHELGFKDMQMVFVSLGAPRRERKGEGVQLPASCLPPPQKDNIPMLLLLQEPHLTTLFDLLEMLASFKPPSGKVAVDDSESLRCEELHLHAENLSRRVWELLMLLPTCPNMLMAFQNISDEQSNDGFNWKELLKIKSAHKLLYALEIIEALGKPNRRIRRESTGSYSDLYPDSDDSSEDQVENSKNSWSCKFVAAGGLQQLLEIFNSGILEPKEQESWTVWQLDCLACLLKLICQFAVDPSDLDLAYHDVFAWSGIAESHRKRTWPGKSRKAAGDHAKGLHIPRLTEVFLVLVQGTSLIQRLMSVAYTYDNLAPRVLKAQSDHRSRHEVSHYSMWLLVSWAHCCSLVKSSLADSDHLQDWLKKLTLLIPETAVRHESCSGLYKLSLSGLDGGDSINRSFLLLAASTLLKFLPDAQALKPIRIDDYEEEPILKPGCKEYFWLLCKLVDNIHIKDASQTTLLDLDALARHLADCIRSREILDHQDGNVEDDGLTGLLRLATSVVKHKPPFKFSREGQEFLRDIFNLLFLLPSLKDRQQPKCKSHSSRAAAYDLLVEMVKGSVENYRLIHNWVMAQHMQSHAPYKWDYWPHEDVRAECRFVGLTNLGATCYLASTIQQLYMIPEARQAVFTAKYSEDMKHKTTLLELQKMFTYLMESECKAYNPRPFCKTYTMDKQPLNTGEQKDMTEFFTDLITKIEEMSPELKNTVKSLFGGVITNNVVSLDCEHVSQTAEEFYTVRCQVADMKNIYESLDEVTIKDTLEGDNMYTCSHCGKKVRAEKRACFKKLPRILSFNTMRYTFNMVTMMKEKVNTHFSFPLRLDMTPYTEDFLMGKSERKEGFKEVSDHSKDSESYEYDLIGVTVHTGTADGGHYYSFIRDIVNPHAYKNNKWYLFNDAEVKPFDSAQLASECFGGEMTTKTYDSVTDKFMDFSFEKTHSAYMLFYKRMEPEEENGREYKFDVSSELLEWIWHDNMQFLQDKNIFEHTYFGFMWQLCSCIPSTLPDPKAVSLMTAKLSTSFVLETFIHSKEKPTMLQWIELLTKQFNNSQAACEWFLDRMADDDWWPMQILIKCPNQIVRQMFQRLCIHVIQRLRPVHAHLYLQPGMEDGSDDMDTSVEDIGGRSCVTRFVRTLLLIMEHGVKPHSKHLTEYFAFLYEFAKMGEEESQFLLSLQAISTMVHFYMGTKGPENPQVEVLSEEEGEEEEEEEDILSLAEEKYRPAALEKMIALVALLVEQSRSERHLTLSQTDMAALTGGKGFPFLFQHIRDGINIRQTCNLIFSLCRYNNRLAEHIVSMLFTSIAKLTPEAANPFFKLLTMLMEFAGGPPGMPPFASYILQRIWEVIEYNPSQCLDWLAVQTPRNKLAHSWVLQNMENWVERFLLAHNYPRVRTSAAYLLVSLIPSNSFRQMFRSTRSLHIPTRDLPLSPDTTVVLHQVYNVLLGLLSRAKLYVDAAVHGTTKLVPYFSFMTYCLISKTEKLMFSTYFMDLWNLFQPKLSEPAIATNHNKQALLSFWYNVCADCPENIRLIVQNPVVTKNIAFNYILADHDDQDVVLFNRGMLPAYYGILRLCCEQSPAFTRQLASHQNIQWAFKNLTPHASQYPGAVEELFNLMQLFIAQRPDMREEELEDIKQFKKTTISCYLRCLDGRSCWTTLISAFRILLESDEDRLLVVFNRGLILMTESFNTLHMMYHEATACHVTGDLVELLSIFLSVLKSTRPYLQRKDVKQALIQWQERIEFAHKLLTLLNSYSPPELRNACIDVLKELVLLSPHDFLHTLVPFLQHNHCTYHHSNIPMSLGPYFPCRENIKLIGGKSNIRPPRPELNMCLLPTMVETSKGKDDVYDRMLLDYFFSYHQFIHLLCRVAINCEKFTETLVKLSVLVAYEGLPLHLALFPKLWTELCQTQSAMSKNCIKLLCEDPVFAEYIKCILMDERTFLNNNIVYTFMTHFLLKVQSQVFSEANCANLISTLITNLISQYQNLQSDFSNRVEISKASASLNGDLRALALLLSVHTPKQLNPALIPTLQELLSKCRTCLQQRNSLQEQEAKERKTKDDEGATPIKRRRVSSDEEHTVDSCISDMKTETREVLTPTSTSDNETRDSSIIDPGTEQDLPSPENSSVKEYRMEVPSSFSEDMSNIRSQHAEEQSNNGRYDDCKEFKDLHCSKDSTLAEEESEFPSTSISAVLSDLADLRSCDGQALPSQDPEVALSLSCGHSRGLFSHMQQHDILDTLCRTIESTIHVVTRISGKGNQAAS

O=C(CCl)Nc1cc(Cl)ccc1-n1cncn1
inactive: USP34 -0.448 | USP36 -0.325 | USP38 -0.932 | USP39 0.142 | USP4 -0.712
